Assay outcomes: PubChem, National Center for Advancing Translational Sciences (NCATS)
A selection: hits, their analogues and other compounds. The true share with any hit is near 11%.
Tau fibril FP: qHTS for Inhibitors of Tau Fibril Formation, Fluorescence Polarization | 280,000 compounds, 0.39% hits | Potency, µM (highest dose often 57.7 µM), for inactives: top-dose activity, negative = inhibition, hits mostly inhibitors | Microtubule-associated protein tau (Homo sapiens), P10636 | K18 P301L tau heparin fibrillization, Alexa594 FP, 6 h; note: potency is the fitted concentration of half-maximal effect; nearly all actives have a fitted effect of over 55% in size
Target sequence (P10636 561-689 P618L limits assumed): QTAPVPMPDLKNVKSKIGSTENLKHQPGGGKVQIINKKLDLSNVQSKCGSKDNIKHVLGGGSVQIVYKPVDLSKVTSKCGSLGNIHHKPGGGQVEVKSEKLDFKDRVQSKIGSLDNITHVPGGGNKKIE
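K18 P301L tau (15 uM unlabeled/0.24 uM Alexa 594-labeled, final) + compound + heparin 20 uM final; 100 mM NaOAc pH 7; 6 hr 37 C; ThT 30 uM final added, 1 hr RT; FP ex 555/em 632 nm.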
G9a block: qHTS Assay for Inhibitors of Histone Lysine Methyltransferase G9a; Histone-lysine N-methyltransferase EHMT2 (Homo sapiens), Q96KQ7; Potency, µM (series often up to 102 µM), inactives show top-dose activity, negative = inhibition, most hits filed as inhibitors; AID 504332, 2011; 350,000 compounds, 8.8% hits; G9a H3K9 monomethylation, AlphaScreen, 2 h; note: potency is the fitted concentration of half-maximal effect; nearly all actives have a fitted effect of over 75% in size
Target sequence (Q96KQ7 913-1193 limits assumed): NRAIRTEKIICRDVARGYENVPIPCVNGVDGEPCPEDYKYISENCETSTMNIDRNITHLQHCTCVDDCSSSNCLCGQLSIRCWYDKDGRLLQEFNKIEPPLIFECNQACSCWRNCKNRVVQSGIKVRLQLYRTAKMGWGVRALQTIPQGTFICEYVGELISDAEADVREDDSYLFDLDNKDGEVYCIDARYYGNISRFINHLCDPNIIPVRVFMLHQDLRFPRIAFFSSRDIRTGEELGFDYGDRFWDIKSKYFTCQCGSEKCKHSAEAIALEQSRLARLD
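Chemiluminescent proximity detection of H3K9 monomethylation, read after 10 min bead incubation in the dark. Reaction: 20 nM G9a, 500 nM biotin-H3K9 peptide, 20 uM SAM cofactor, 2 h, room temperature, following 15 min enzyme-compound preincubation.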
Sfp PPTase inh: qHTS Assay for Inhibitors of Bacillus subtilis Sfp phosphopantetheinyl transferase (PPTase). 310,000 compounds, 3.5% hits. Biochemical Sfp PPTase activity, qHTS. 4'-phosphopantetheinyl transferase ffp (Bacillus subtilis), Q9F4F7. Potency, µM, without a hit: largest response in the series, negative = inhibition, most hits filed as inhibitors;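 note: the enzyme is Sfp with the accession as filed and its product quenches rhodamine fluorescence; potency is the fitted concentration of half-maximal effect; 0% = enzyme reaction without inhibitor and -100% = no enzyme wells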
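Reaction rates are the 30-min fluorescence difference (ex 525, em 598 nm) in wells containing 15 nM Sfp, 5 uM rhodamine-CoA and 12.5 uM BHQ-2-YbbR at pH 7.6 with 10 mM MgCl2.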
Tau fibril ThT: qHTS for Inhibitors of Tau Fibril Formation, Thioflavin T Binding; Potency, µM (highest dose often 57.4 µM), for inactives: at the top dose activity, negative = inhibition, hits mostly inhibitors; 270,000 compounds, 2.1% hits; recombinant tau K18 P301L, heparin-induced fibrillization, ThT fluorescence; note: potency is the fitted concentration of half-maximal effect; nearly all actives have a fitted effect of over 55% in size
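Recombinant human tau K18 fragment […] carrying P301L, 15 uM unlabeled plus 0.24 uM Alexa 594-labeled, was fibrillized with 20 uM heparin in 100 mM sodium acetate pH 7 for 6 hr at 37 C; 30 uM ThT fluorescence read after 1 hr.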
Tau fluor cs: Counterscreen qHTS for Inhibitors of Tau Fibril Formation, Fluorescence Polarization; tau K18 P301L Alexa594 fluorescence, heparin fibrillization; 280,000 compounds, 0.93% hits; AID 1463, 2008; Potency, µM (doses to about 57.7 µM), for the others: at the top dose activity change, negative = decrease; note: potency is the fitted concentration of half-maximal effect; nearly all actives have a fitted effect of over 55% in size
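Human tau K18 P301L (15 uM unlabeled, 0.24 uM Alexa 594-labeled) in 100 mM sodium acetate pH 7 with 20 uM heparin, 6 hr at 37 C. ThT 30 uM added, 1 hr ambient; Alexa 594 FP and total fluorescence read at 555/632 nm.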
FBPA coupling cs: qHTS Assay for Inhibitors of Fructose-1,6-bisphosphate Aldolase from Giardia Lamblia: Coupling assay counterscreen | 290,000 compounds, 0.67% hits | coupling enzyme system counterscreen, AmpLite Red fluorescence | activity change, negative = inhibition, % at 58.2 µM, hits read low; in the data active = activity change below about -30%
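Counterscreen of the coupled detection system alone, without aldolase: glyceraldehyde-3-phosphate coupling enzymes plus AmpLite Red readout. Compounds at 57.5 uM final, 10 min RT preincubation, 20 min RT reaction, fluorescence 525/598 nm.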
Starred values were filed as active, the others as inactive; [ ] = another dose, or the depositor's remark. Unless noted, calls come from the whole dose curve; as a rule, active = well fitted curve in the direction sought with a large enough effect; inconclusive = small, poorly fitted or top-dose-only effect, or another doubt; inactive = no such curve, though single readings can be large; an effect the other way counts as inactive or inconclusive. Unless noted, % is set by controls: 0 for no effect and ±100 for the full control effect.

CN(C)CCCn1c(=O)n(CCc2ccccc2)c(=O)c2c3c(sc21)CCCCC3 was read as Tau fibril FP 3%, G9a block -79%, Sfp PPTase inh 10%, Tau fibril ThT -5%, Tau fluor cs -3% and FBPA coupling cs 1.
Screening COc1cc(C2C(C(=O)c3ccc(C)o3)=C(O)C(=O)N2Cc2ccccc2)ccc1O (stereo not given) returned G9a block 45µM*.
`CC(C)Cc1cc(C(=O)Nc2sc3c(c2C#N)CCCC3)no1` gave Tau fibril FP 4%, G9a block -33%, Sfp PPTase inh -17%, Tau fibril ThT 1%, Tau fluor cs -2% and FBPA coupling cs 1.
For COc1ccc(CCNc2oc(/C=C/c3cc(OC)c(OC)c(OC)c3)nc2C#N)cc1OC the results were Tau fibril FP 20%, G9a block 7%[59 µM], Tau fibril ThT inconclusive and Tau fluor cs inconclusive.
`C=CCNC(=O)COC(=O)c1c2c(nc3ccccc13)CCC2` gave G9a block 40µM*, Sfp PPTase inh 7% and FBPA coupling cs 1.
Screening C[C@@H]1CC[C@]2(C(=O)O)CC[C@]3(C)C(=CCC4[C@@]5(C)C[C@@H](O)[C@H](O)[C@@](C)(CO)C5CC[C@]43C)C2[C@H]1C (stereo not given in full) returned Tau fibril FP 8%, G9a block 28%[59 µM], Sfp PPTase inh 41%, Tau fibril ThT -16%, Tau fluor cs -13% and FBPA coupling cs -4.
For COc1ccc(N2CCN(C(=O)c3cccnc3SCc3cccc(Br)c3)CC2)cc1 the results were Tau fibril FP 2%, G9a block 13µM*, Sfp PPTase inh 7%, Tau fibril ThT inconclusive, Tau fluor cs -29% and FBPA coupling cs 2.
CCN(CC)CCCN(Cc1cc2cc3c(cc2[nH]c1=O)OCO3)C(=S)Nc1ccccc1 was read as Tau fibril FP -2%, Sfp PPTase inh -1%, Tau fibril ThT 3%, Tau fluor cs -7% and FBPA coupling cs -1.
`C=CCC(O)CC1C2C(CC(O)CC=C)C3C1C3C2OC(C)(C)C` (stereo not given) gave Tau fibril FP -1%[11.6 µM], Sfp PPTase inh 1%, Tau fibril ThT -14%[11.5 µM], Tau fluor cs -17%[11.6 µM] and FBPA coupling cs 0.
`Fc1cccc(CN2CCSCC2)c1` gave G9a block 25µM*, Sfp PPTase inh -18% and FBPA coupling cs -2.
`CCOC(=O)Cn1nc(-c2ccccc2)c2cnc3ccc(C)cc3c21` gave Tau fibril FP 5%, G9a block 56µM*, Sfp PPTase inh -4%, Tau fibril ThT 8%, Tau fluor cs 2% and FBPA coupling cs 0.
COc1cccc(C2C(C(=O)c3cc4ccccc4o3)=C(O)C(=O)N2CCN2CCOCC2)c1 (stereo not given) was read as G9a block 45µM*, Sfp PPTase inh 14% and FBPA coupling cs 11.
Screening COc1ccc(NC(=O)N2CCC(CN3CCCC3)CC2)c(OC)c1 returned Tau fibril FP 1%, G9a block -6%[59 µM], Tau fibril ThT -4% and Tau fluor cs -1%.
`O=C(CSc1nc(O)c(-c2ccccc2)c(=O)[nH]1)N1CCOCC1` gave Tau fibril FP -11%, G9a block -2%, Sfp PPTase inh -11%, Tau fibril ThT inconclusive, Tau fluor cs -13% and FBPA coupling cs -3.
CC(O)(C#CCN1CCCCCC1)c1ccccc1 (stereo not given) was read as Tau fibril FP -7%, G9a block 50µM*, Sfp PPTase inh 6%, Tau fibril ThT -10%, Tau fluor cs -11% and FBPA coupling cs 1.
For CCOc1ccccc1OCC(=O)OCC(=O)c1c(C)[nH]c2ccccc12 the results were G9a block 21%[2.33 µM].
Screening CCN1C(=O)C(Cc2nc3ccccc3c(=O)n2-c2ccccc2)c2cc(Br)ccc21 (stereo not given) returned Tau fibril FP 4%, G9a block inconclusive, Tau fibril ThT inconclusive and Tau fluor cs -9%.
COc1ccc2sc(N(CCCN(C)C)C(=O)c3ccc(S(=O)(=O)N4CCCc5ccccc54)cc3)nc2c1 was read as G9a block 40µM*.
For CCC(=O)Nc1ccc(O)cc1 the results were G9a block -6%[12.7 µM] and Sfp PPTase inh 7%.
For CC(C)(C)NC(=O)C(c1ccncc1)N(C(=O)Cn1nnc(-c2ccc(F)cc2)n1)c1ccc(F)cc1 (stereo not given) the results were Tau fibril FP 2%, G9a block 3%[12.7 µM], Sfp PPTase inh -2%, Tau fibril ThT -10%, Tau fluor cs -7% and FBPA coupling cs -1.
COc1ccc(C(=O)N=S2CCN(C(=O)c3ccc(Cl)cc3)CC2)cc1 was read as Tau fibril FP -9%, G9a block 25µM*, Sfp PPTase inh -2%, Tau fibril ThT -19%, Tau fluor cs -20% and FBPA coupling cs 1.
For COc1ccc(/C=N/N(C)c2cc(=O)n(C)c(=O)[nH]2)cc1OC the results were Tau fibril FP -2%, G9a block 40µM*, Sfp PPTase inh 8%, Tau fibril ThT -14%, Tau fluor cs 4% and FBPA coupling cs -12.
Oc1ccccc1C=Nc1cccc2ccccc12 was read as G9a block inconclusive, Sfp PPTase inh 1% and FBPA coupling cs -2.
Screening CN(C)c1ccc(C(CNC(=O)c2ccc(C(C)(C)C)cc2)N2CCCC2)cc1 (stereo not given) returned Tau fibril FP 3%, G9a block 16µM*, Tau fibril ThT -17% and Tau fluor cs -13%.
CCCN1C(=O)/C(=C/c2nc3ccccc3c(=O)[nH]2)c2cc(C)ccc21 was read as Tau fibril FP 0%, Sfp PPTase inh 8%, Tau fibril ThT 14µM*, Tau fluor cs 20µM*[quencher] and FBPA coupling cs 1.
For Cc1ccc(S(=O)(=O)N2CCCOC2CNC(=O)C(=O)NC2CCCCC2)cc1 (stereo not given) the results were Tau fibril FP 6%, G9a block -1%, Sfp PPTase inh 8%, Tau fibril ThT 0%, Tau fluor cs 3% and FBPA coupling cs 5.
CCN(Cc1nc(-c2ccc(OC)c(OC)c2)no1)C(=O)c1ccoc1C was read as G9a block -5%, Sfp PPTase inh 7% and FBPA coupling cs 1.
`c1cncc(-c2nc(NCC3COc4ccccc4O3)c3ccccc3n2)c1` (stereo not given) gave Tau fibril FP -16%, G9a block 50µM*, Sfp PPTase inh inconclusive, Tau fibril ThT -9%, Tau fluor cs inconclusive and FBPA coupling cs -2.
`COc1cc(-c2nnc(SCc3cc(=O)oc4cc(O)c(O)cc34)o2)cc(OC)c1OC` gave Tau fibril FP 0%, G9a block 4.5µM*, Sfp PPTase inh -11%, Tau fibril ThT inconclusive, Tau fluor cs inconclusive and FBPA coupling cs -2.
